Experimental data reported in PubChem BioAssay AID1347056 (Sanford-Burnham Center for Chemical Genomics, 2019).
“And” between values parts separate entries of the source, which are not always exact repeats. Equal entries are not always repeated. Out of some 360,000 compounds screened, about 3,600 (1%) were called active. The entries come from a sample that favours actives as a whole. A number with no mark means an inactive call.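 How the source made its calls: active means compounds whose plate-normalised and pattern-corrected inhibition of the luciferase reporter signal at the single screening dose is 50% or more; inactive means the rest.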

test: inhibitors of TROY-driven NF-kB signaling, primary screen, Q293 LMP1-TROYcd cells, NF-kB luciferase, uHTS (AID 1347056); conditions: Q293 LMP1-TROYcd NF-kB luciferase reporter, 4 h; at 10 µM; stronger effect = higher value

Q: With `C#C[C@]1(O)CC[C@H]2[C@@H]3CCC4=CC(=O)CC[C@@H]4[C@H]3CC[C@@]21CC` as the molecule, how does the inhibition read?
A: -7.9% and -4.22%

Q: Which inhibition does the source give for `COc1cccc(-c2nnc(NC(=O)c3ccc(S(=O)(=O)N(CC(C)C)CC(C)C)cc3)o2)c1` here?
A: 12.8%

Q: With `Cc1ccc2c(c1)N(CC(=O)N(Cc1ccccn1)Cc1ccco1)C(=O)C(C(C)C)O2` (stereo unspecified) as the molecule, how does the inhibition read?
A: 4.87%

Q: Which inhibition does the source give for `COc1cc2c(C(=O)O)c(C)n(C)c2c2ccccc12` here?
A: 6.89%

Q: For `N#Cc1c(-c2ccccc2)nc(SCc2cccc(C(F)(F)F)c2)[nH]c1=O`, which inhibition is on record?
A: 41.2%

Q: Which inhibition does the source give for `N#CC(C(=O)c1ccc(S(=O)(=O)N2CCCCCC2)cc1)c1nc2ccccc2[nH]1` (stereo unspecified) here?
A: 51.6% (active)

Q: For `Cc1ccc(S(=O)(=O)N(C)CC(=O)OCC(=O)Nc2ccccc2)cc1`, which inhibition is on record?
A: -10.3%

Q: For `CCCCCCCNc1nc(Cl)nc(NCCO)n1`, which inhibition is on record?
A: 4.41%

Q: With `CSc1nnc(NC(=O)c2nc(S(=O)(=O)Cc3ccc(C)cc3)ncc2Cl)s1` as the molecule, how does the inhibition read?
A: -5.7%

Q: Which inhibition does the source give for `CCC(C)NC(=O)CN(C1CCCCC1)S(C)(=O)=O` (stereo unspecified) here?
A: -2.32%

Q: Which inhibition does the source give for `COCCCn1c(-c2cccs2)nc2nc3ccccc3nc21` here?
A: 1.22%

Q: Which inhibition does the source give for `O=C(CCNC(=O)Cn1ccc2ccccc2c1=O)NCCC1=CCCCC1` here?
A: 7.75%

Q: With `Cc1cccc(/C(N)=N/OC(=O)c2ccccc2Cl)c1` as the molecule, how does the inhibition read?
A: 3.79%

Q: Which inhibition does the source give for `CC(Sc1nncn1C)C(=O)Nc1ccccc1-c1ccccc1` (stereo unspecified) here?
A: -16.4%

Q: Which inhibition does the source give for `O=C(CN(c1ccc2c(c1)OCCO2)S(=O)(=O)c1ccccc1)Nc1ccc2c(c1)OCO2` here?
A: -3.48%

Q: Which inhibition does the source give for `N#Cc1c(NC(=O)CCCl)sc2c1CCCCC2` here?
A: -37%

Q: With `CC(=O)Nc1ccc(NC(=O)C(C)OC(=O)c2ccccc2C(=O)c2ccc(Cl)c([N+](=O)[O-])c2)cc1` (stereo unspecified) as the molecule, how does the inhibition read?
A: 51% (active)

Q: With `CC(C)c1nc(CNC(=O)CC2C(=O)NCCN2Cc2cccc(F)c2F)cs1` (stereo unspecified) as the molecule, how does the inhibition read?
A: 4.78%

Q: Which inhibition does the source give for `O=C(NCc1ccccc1CN1CCCC1)C1CCN(S(=O)(=O)c2ccc(Cl)cc2)CC1` here?
A: 4.08%

Q: For `c1ccc(-c2cc3c(NCC4COc5ccccc5O4)ncnc3s2)cc1` (stereo unspecified), which inhibition is on record?
A: 59.3% (active)

Q: For `Cc1ccc2oc(=O)c3cnn(CC(=O)N4CCCCCC4)c3c2c1`, which inhibition is on record?
A: 6.16%

Q: For `O=C(c1ccc2c(c1)C(=O)N(Cc1ccncc1)C2=O)N1CCN(S(=O)(=O)c2ccc(OC(F)(F)F)cc2)CC1`, which inhibition is on record?
A: 0.85%

Q: With `Cc1ccc2nc(SCc3nnc(-c4ccccc4[N+](=O)[O-])o3)c(C#N)cc2c1` as the molecule, how does the inhibition read?
A: 2.86%

Q: With `O=C(Cc1cccc2ccccc12)NCCC1=CCCCC1` as the molecule, how does the inhibition read?
A: 80.3% (active)

Q: With `CN1C(=O)CC(c2ccccc2)C1=O` (stereo unspecified) as the molecule, how does the inhibition read?
A: 0.86%

Q: With `O=C(NCC(=O)N1CCN(c2ccccc2O)CC1)c1ccc2ccccc2c1` as the molecule, how does the inhibition read?
A: 71.8% (active)

Q: For `COc1ccc(CCNc2cc(N3CCN(C(=O)c4ccccc4OC)CC3)ccc2[N+](=O)[O-])cc1OC`, which inhibition is on record?
A: 64% (active)

Q: Which inhibition does the source give for `CN(C(=O)CN1C(=O)S/C(=C\c2ccccc2F)C1=O)C1CCS(=O)(=O)C1` (stereo unspecified) here?
A: 6.08%

Q: Which inhibition does the source give for `Cc1ccc(NC(=O)C2CC(=O)N(c3ccc4c(c3)OCCO4)C2)cc1S(=O)(=O)N1CCCCCC1` (stereo unspecified) here?
A: 29.1%

Q: For `CN1CCN(CCCNC(=O)c2ccc(/C=C3\Oc4ccccc4N(Cc4ccc(Cl)cc4)C3=O)cc2)CC1`, which inhibition is on record?
A: 80.6% (active)

Q: With `Cc1cc(C)cc(NC(=S)NCCc2c[nH]c3ccccc23)c1` as the molecule, how does the inhibition read?
A: 1.03%

Q: For `CN(C)C(=S)Nc1ccc(Br)cc1Cl`, which inhibition is on record?
A: 2.66%

Q: With `CC(=O)c1c(C)[nH]c(C(=O)OCC(=O)Nc2c(C)cccc2C)c1C` as the molecule, how does the inhibition read?
A: 14.6%

Q: With `CCOc1ccc2c(c1)c(=O)c(S(=O)(=O)c1ccc(C)cc1)cn2CC` as the molecule, how does the inhibition read?
A: 0.7%

Q: With `OCCCNc1nccc(-c2cc(Nc3cccc(Cl)c3)ncn2)n1` as the molecule, how does the inhibition read?
A: 54.1% (active)

Q: For `COC(=O)CCNc1ccc2c(c1)OCCO2`, which inhibition is on record?
A: 78.2% (active)

Q: Which inhibition does the source give for `COc1ccc(CNC(=O)CN2C(=O)c3ccccc3S2(=O)=O)cc1` here?
A: 9.08%

Q: Which inhibition does the source give for `Cc1noc(C)c1COc1cccc(C(=O)Nc2cccnc2)c1` here?
A: 11.8%

Q: Which inhibition does the source give for `CC(=O)Nc1c2c(nn1-c1cccc(C)c1)CSC2` here?
A: -5.25%

Q: Which inhibition does the source give for `CC(=O)Nc1cccc(-c2cc(NC=O)c3ncc(-c4ccc(F)c(Cl)c4)n3c2)c1` here?
A: 83.1% (active)

Q: With `C=CCSc1nc2c(c(=O)[nH]1)C(C(C)C)C(C#N)=C(N)O2` (stereo unspecified) as the molecule, how does the inhibition read?
A: 9.46%

Q: With `COc1ccc(C(C)=O)cc1CN1C(=O)NC2(CCCCC2C)C1=O` (stereo unspecified) as the molecule, how does the inhibition read?
A: 19%

Q: For `COc1ccc(OC)c(Nc2nc3ccccc3n3cnnc23)c1`, which inhibition is on record?
A: -14.2%

Q: Which inhibition does the source give for `NC(=O)c1cc(S(=O)(=O)N2CCCC2)ccc1OCc1ccc(F)cc1` here?
A: -16.9%

Q: Which inhibition does the source give for `COc1cccc(-c2cc(NC(C)=O)c3ncc(-c4cccc(C(C)=O)c4)n3c2)c1` here?
A: 12.8%

Q: Which inhibition does the source give for `CCC(C)(C)NC(=O)CN(Cc1cccs1)C(=O)CNS(=O)(=O)c1ccc(F)cc1` here?
A: -7.55%

Q: Which inhibition does the source give for `CCOC(=O)CN(C)S(=O)(=O)c1ccc(-c2cc(C(=O)OC)sc2C(F)(F)F)cc1` here?
A: 87.2% (active)

Q: For `O=C(NNc1ccccc1Cl)C(O)(c1cccc(C(F)(F)F)c1)c1cccc(C(F)(F)F)c1`, which inhibition is on record?
A: 54.1% (active)

Q: Which inhibition does the source give for `COc1ccc(NC(=O)CCNC(=O)Cn2cnc3sc4c(c3c2=O)CCCC4)cc1OC` here?
A: 11.8%

Q: Which inhibition does the source give for `Cc1ccc(NC(=O)Nc2ccc3oc(C)nc3c2)cc1` here?
A: -27.6%

Q: With `COc1ccc(OC)c(NC(=O)CN(C)CCOc2ccc(Br)cc2)c1` as the molecule, how does the inhibition read?
A: 9.37%

Q: With `COC(=O)c1sc(C(F)(F)F)c(-c2ccccc2)c1S(=O)(=O)N(C)C` as the molecule, how does the inhibition read?
A: -5.2%

Q: For `O=C(/C=C/c1ccc(Cl)c([N+](=O)[O-])c1)c1cccnc1`, which inhibition is on record?
A: 64.6% (active)

Q: Which inhibition does the source give for `Cc1nn(C(C)(C)C)c(OC(=O)CC(C)C)c1S(=O)(=O)c1ccccc1` here?
A: 12.4%

Q: For `COc1cccc2[nH]c(C(=O)NCCc3ccccc3)cc12`, which inhibition is on record?
A: -24.7%

Q: For `Cc1cccc(NS(=O)(=O)c2ccc(-c3cnc(C4CC4)o3)cc2)c1`, which inhibition is on record?
A: 50.5% (active)

Q: Which inhibition does the source give for `c1c2c(cc3sc(N4CCCCC4)nc13)OCCO2` here?
A: 72.6% (active)

Q: Which inhibition does the source give for `COc1ccc(C2=NOC(C(=O)NCc3ccco3)C2)cc1OC` (stereo unspecified) here?
A: 14.5%

Q: Which inhibition does the source give for `Nc1nc(SCC(=O)Nc2cc(C(F)(F)F)ccc2Cl)[nH]c(=O)c1NC(=O)c1ccco1` here?
A: -8.07%

Q: With `COc1cccc(/C=C/c2ccc3ccccc3n2)c1OC(C)=O` as the molecule, how does the inhibition read?
A: 54.2% (active)

Q: For `Cc1ccc(S(=O)(=O)Oc2ccc(/C=N/NC(=O)c3c(Cl)cnn3C)cc2)cc1`, which inhibition is on record?
A: -1.06%

Q: Which inhibition does the source give for `CC(Oc1ccccc1)C(=O)Nc1oc(-c2ccco2)c(-c2ccco2)c1C#N` (stereo unspecified) here?
A: 14.3%

Q: For `COc1ccc(OC)c(C(=O)NC2CCCc3c2cnn3-c2cc(C)cc(C)c2)c1` (stereo unspecified), which inhibition is on record?
A: -13.7%

Q: For `N#CC(C(N)=O)=C1CCC2(CC1)OCCCCO2`, which inhibition is on record?
A: -8.85%

Q: Which inhibition does the source give for `COc1cccc(-c2cc3nc(NCc4ccccc4OC)n(C)c(=O)c3s2)c1` here?
A: -20.1%

Q: Which inhibition does the source give for `COCCN(Cc1cc2cc3c(cc2nc1Cl)OCO3)C(=O)c1cccc(C)c1` here?
A: 19.8%

Q: With `O=C(CSc1nc2[nH]ncc2c(=O)[nH]1)Nc1ccc(F)cc1` as the molecule, how does the inhibition read?
A: -9.77%

Q: With `Cc1ccc2occ(/C=N/NC(=O)c3ccccc3C)c(=O)c2c1` as the molecule, how does the inhibition read?
A: 57.9% (active)

Q: For `Cc1ccc(C(=O)OC(C)CN2CCOCC2)cc1` (stereo unspecified), which inhibition is on record?
A: -24.8%

Q: With `O=C(NCc1cccs1)c1cc(-c2ccccn2)nc2ccc(Br)cc12` as the molecule, how does the inhibition read?
A: -12.5%

Q: Which inhibition does the source give for `O=c1ccc2cc(S(=O)(=O)NCCCc3ccccc3)ccc2[nH]1` here?
A: -7.06%

Q: For `CC(C)C(C)(C#N)NC(=O)CSc1nncn1-c1ccccc1` (stereo unspecified), which inhibition is on record?
A: -7.95%

Q: Which inhibition does the source give for `Cc1ccc(-c2cc(N)on2)cc1` here?
A: -41.2%

Q: For `Cc1ccc(S(=O)(=O)N(CC(O)CN2C(=O)NC(C)(C)C2=O)c2cccc([N+](=O)[O-])c2)cc1` (stereo unspecified), which inhibition is on record?
A: 4.48%

Q: Which inhibition does the source give for `CCCCCCN1CCN(C2CN(Cc3cn(Cc4ccc(F)cc4)nn3)S(=O)(=O)C2)CC1` (stereo unspecified) here?
A: 0.62%

Q: With `CCn1c(/C=C/c2ccc([N+](=O)[O-])o2)nc2ccccc2c1=O` as the molecule, how does the inhibition read?
A: 1.09%

Q: With `COc1ccc(/C(N)=N/OC(=O)Cc2ccccc2)cc1` as the molecule, how does the inhibition read?
A: -56.1%

Q: With `C=CCn1c(COc2ccccc2F)nnc1SCC(=O)N1CC(=O)Nc2ccccc21` as the molecule, how does the inhibition read?
A: -21.6%

Q: Which inhibition does the source give for `CCOc1ccc(C2c3[nH]c4ccccc4c3CCN2Cc2cccn2-c2ncccn2)cc1` (stereo unspecified) here?
A: 47.5%

Q: Which inhibition does the source give for `CC(C)COC(=O)C1C2C=CC3(CN(C(C)c4ccc(Br)cc4)C(=O)C13)O2` (stereo unspecified) here?
A: -13.1%

Q: Which inhibition does the source give for `COC(=O)C1=C(C)N=C2SC(C)C(=O)N2C1/C=C/c1ccccc1` (stereo unspecified) here?
A: 0.14%

Q: Which inhibition does the source give for `O=C(/C=C/c1cnc2ccccc2n1)NC1CCCCCC1` here?
A: -49.1%

Q: With `COc1ccc(NC(=O)C2C3CCC(O3)C2C(=O)O)cc1OC` (stereo unspecified) as the molecule, how does the inhibition read?
A: 8.24%

Q: For `COc1ccc(C2/C(=C(/O)c3ccc4c(c3)CC(C)O4)C(=O)C(=O)N2Cc2ccncc2)cc1` (stereo unspecified), which inhibition is on record?
A: -12.1%

Q: Which inhibition does the source give for `O=C(NCCS(=O)(=O)NCc1ccc(Cl)cc1)c1ccccc1` here?
A: 4.3%

Q: With `O=C(O)CN1c2cccc3cccc(c23)S1(=O)=O` as the molecule, how does the inhibition read?
A: 18%

Q: With `COc1cccc(N=c2oc3c(C)ncc(CO)c3cc2C(N)=O)c1` as the molecule, how does the inhibition read?
A: -39.2%

Q: With `CC(=O)N1CCCc2cc(S(=O)(=O)N3CCCC(C(=O)N4CCN(c5cccc(Cl)c5)CC4)C3)ccc21` (stereo unspecified) as the molecule, how does the inhibition read?
A: 54.2% (active)

Q: Which inhibition does the source give for `CCOC(=O)c1cnc(COc2ccccc2Cl)[nH]c1=O` here?
A: -7.4%

Q: With `Cc1ccc(OCCCC(=O)NC(C)c2ccccc2)c(C)c1` (stereo unspecified) as the molecule, how does the inhibition read?
A: -19.3%

Q: For `Cc1cccc(NC(=O)CSc2nc3[nH]ncc3c(=O)[nH]2)c1`, which inhibition is on record?
A: 80.2% (active)
